Sampled rows, rich in hits. Any-hit rate of the full collection: about 0.51%.
Rango-impB inh = qHTS Assay for Inhibitors of Rango (Ran-regulated importin-beta cargo) - Importin beta complex formation; actives 0.031% (n = 340,000); Potency, µM (top dose mostly 92.2 µM); Importin subunit beta-1 (Homo sapiens), Q14974; AID 540263, 2011; Rango CFP/YFP FRET sensor + importin beta, 45 min; further: nearly all actives have a fitted effect of over 15% in size
Target sequence (Q14974 whole entry, looked up): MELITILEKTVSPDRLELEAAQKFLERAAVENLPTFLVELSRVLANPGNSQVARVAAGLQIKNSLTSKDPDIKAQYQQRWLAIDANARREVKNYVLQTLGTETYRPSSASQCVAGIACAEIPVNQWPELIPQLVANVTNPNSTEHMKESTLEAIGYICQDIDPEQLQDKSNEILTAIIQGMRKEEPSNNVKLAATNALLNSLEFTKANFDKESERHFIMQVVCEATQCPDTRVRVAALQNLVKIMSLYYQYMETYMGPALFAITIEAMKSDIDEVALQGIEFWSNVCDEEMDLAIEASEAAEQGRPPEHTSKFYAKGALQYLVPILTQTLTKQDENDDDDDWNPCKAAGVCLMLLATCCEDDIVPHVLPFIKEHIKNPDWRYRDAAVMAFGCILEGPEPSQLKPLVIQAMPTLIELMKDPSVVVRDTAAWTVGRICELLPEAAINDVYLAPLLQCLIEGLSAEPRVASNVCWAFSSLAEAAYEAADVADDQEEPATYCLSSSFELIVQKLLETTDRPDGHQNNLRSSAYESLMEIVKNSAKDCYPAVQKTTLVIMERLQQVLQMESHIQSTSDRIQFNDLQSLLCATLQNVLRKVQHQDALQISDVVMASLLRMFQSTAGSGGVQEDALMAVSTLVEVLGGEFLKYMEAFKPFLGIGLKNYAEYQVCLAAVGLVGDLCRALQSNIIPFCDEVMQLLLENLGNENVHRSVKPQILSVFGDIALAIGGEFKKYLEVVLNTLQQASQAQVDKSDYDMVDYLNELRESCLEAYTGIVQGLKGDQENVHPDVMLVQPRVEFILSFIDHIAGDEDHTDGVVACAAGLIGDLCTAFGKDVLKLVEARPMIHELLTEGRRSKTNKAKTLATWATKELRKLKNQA
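Inhibition scored from the CFP 486 nm/YFP 530 nm FRET ratio 45 min after adding 0.125 microM importin beta to 50 nM Rango biosensor preincubated 5 min with compound (room temperature, PBS with DTT, Tween-20, BSA). No-importin wells as positive control.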
Rango dissoc inh = qHTS Assay for Inhibitors of RanGTP induced Rango (Ran-regulated importin-beta cargo) - Importin beta complex dissociation; Snurportin-1 (Homo sapiens) + GTP-binding nuclear protein Ran (Homo sapiens) + Importin …; Biochemical FRET Rango-importin beta, RanGTP-induced dissociation; Potency, µM (titrated, usually from 46.1 µM); actives 0.071% (n = 340,000); further: nearly all actives have a fitted effect of over 45% in size
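Two FRET readings bracket the reaction: one 5 min after compound meets Rango–importin beta, another 45 min after RanGTP-RCC1 (0.6 uM Ran, 0.2 uM RCC1, 2 mM GTP) is added. Only the second defines inhibition.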
CCT modulator = High-Throughput Screening for Modulators of Cytosolic Chaperonin Activity | purified chaperonin ATPase assay, HTRF ADP detection, 30 min | activity change, % (test concentration not listed), hits read low | actives 0.3% (n = 360,000); in the data active means activity change below about -30%
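TRiC at 40 or 20 nM final (batch-dependent) in 30 mM Tris pH 7.4, 100 mM KCl, 5 mM MgCl2, 1 mM DTT, with compound at single 76 uM and 10 uM ATP, 30 min at 37 deg C. ADP detected by HTRF Transcreener, 665/615 ratio.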
Mm-Cpn inhibitor = Inhibitors of TCP-1 ring complex (TRiC) of Methanococcus maripaludis (MmCpn): qHTS. Chaperonin Mm-Cpn (Methanococcus maripaludis). purified Mm-Cpn ATPase, ADP Transcreener TR-FRET. Potency, µM (highest dose often 76.9 µM), hits mostly inhibitors. actives 0.031% (n = 330,000). AID 504842, 2011; active means well fitted curve in the direction sought with a large enough effect; inconclusive means small, poorly fitted or top-dose-only effect, or another doubt; inactive means no such curve, though single readings can be large; an effect the other way counts as inactive or inconclusive; further: nearly all actives have a fitted effect of over 80% in size
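Compound-treated chaperonin, 25 nM final, turns over 10 uM ATP at 37°C for 30 min following a 10 min preincubation; ADP generated competes with ADP-d2 for Eu-cryptate antibody, lowering FRET.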
Integrin act MD = qHTS for Activators of Integrin-Mediated Alleviation for Muscular Dystrophy | Potency, µM (series often up to 38.3 µM), most hits filed as activators | actives 0.064% (n = 350,000) | alpha7betagal myoblasts, beta-gal FDG fluorescence, 48 h; active means well fitted curve in the direction sought with a large enough effect; inconclusive means small, poorly fitted or top-dose-only effect, or another doubt; inactive means no such curve, though single readings can be large; an effect the other way counts as inactive or inconclusive; further: nearly all actives have a fitted effect of over 60% in size
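Alpha7betagal+/- myoblasts (passage 13) were plated 16-24 hr, then exposed to compounds (1:260 dilution of DMSO stock) for 48 hours at 37C. After MPER lysis, β-galactosidase reporter activity was read as FDG fluorescence (ex 480/em 540) after 30 minutes.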
Of the large screens only hits and unclear results are named; the others gave an inactive call; [ ] = remark or other dose. Unless noted, the call rests on the fitted dose curve.

CCN1C(=O)/C(=C\N(C)C)S/C1=N\S(=O)(=O)c1ccc(C)cc1	CCT modulator -45
Cc1ccc2nc(N3C(=O)C(O)=C(C(=O)c4ccco4)C3c3ccc(O)cc3)sc2c1 (stereo not drawn)	none (no result: Rango-impB inh, Rango dissoc inh, CCT modulator, Integrin act MD)
COc1ccc([C@]23Cc4cc(OC)c(OC)cc4C(O2)C2=C(CCCC2=O)O3)cc1	none (no result: Rango-impB inh, Rango dissoc inh, CCT modulator, Integrin act MD)
CC(C)NC(=O)CN1CCN(C(=O)CCl)CC1	Integrin act MD 7.1µM
CCC(=O)N(C)C[C@H]1Oc2ncc(C#Cc3cccnc3)cc2C(=O)N([C@@H](C)CO)C[C@@H]1C	none (no result: Rango-impB inh, Rango dissoc inh, Mm-Cpn inhibitor)
COc1ccc(C)cc1NC(=S)N1CC(C)OC(C)C1 (stereo not drawn)	CCT modulator -48
COc1ccc(Nc2cc(O)c3ncccc3c2)cc1	none (no result: Rango-impB inh, Rango dissoc inh, CCT modulator, Integrin act MD)
COc1ccc(S(=O)(=O)N2N=C(c3ccc(NS(C)(=O)=O)cc3)CC2c2ccco2)cc1 (stereo not drawn)	Rango-impB inh inconclusive
CCOC(=O)C1=CCN(S(=O)(=O)c2ccccc2Cl)C1c1cccc(F)c1 (stereo not drawn)	none (no result: Rango-impB inh, Rango dissoc inh, Mm-Cpn inhibitor, Integrin act MD)
CC(C)(C(=O)N1CCC1(C)C(=O)NS(=O)(=O)c1ccc(C#N)cc1)c1ccccc1 (stereo not drawn)	none (no result: Rango-impB inh, Rango dissoc inh, Mm-Cpn inhibitor, Integrin act MD)
NC(=O)C1CCN(c2nc(-c3cccc(Br)c3)cs2)CC1	none (no result: Rango-impB inh, Rango dissoc inh, CCT modulator, Integrin act MD)
CCc1ccc(NC(=O)C2CCCN(S(=O)(=O)c3ccc4[nH]c(=O)ccc4c3)C2)cc1 (stereo not drawn)	CCT modulator -71, Integrin act MD inconclusive
COc1cccc(NC(=O)CN(C)C(=O)CC2CCCC2)c1	CCT modulator -34 (no result: Mm-Cpn inhibitor)
CCC1CCCCN1CCNC(=O)C1CCN(S(=O)(=O)c2cccc3nsnc23)CC1 (stereo not drawn)	CCT modulator -74
NS(=O)(=O)c1ccc(CNC(=O)c2cc(-c3cccnc3)nc3ccc(Cl)cc23)cc1	none
COc1ccc(OCC(=O)N/N=C2\CCCc3ccccc32)cc1	none
CC(NC(=O)Cc1ccc(-c2ccccc2)cc1)c1ccccc1 (stereo not drawn)	CCT modulator -43
COc1cc2c(c(OC)c1OC)-c1ccc(NCc3ccccc3)c(=O)cc1C(NC(C)=O)CC2 (stereo not drawn)	none (no result: Rango-impB inh, Rango dissoc inh, Mm-Cpn inhibitor)
Cc1cc(C)c2nc(N3C(=O)C(O)=C(C(=O)c4ccco4)C3c3cccc(O)c3)sc2c1 (stereo not drawn)	Rango-impB inh inconclusive, Rango dissoc inh 4.1µM, Integrin act MD inconclusive
CC(=O)c1cccc(-c2ccc3c(=O)[nH]c(Nc4ccccc4)cc3c2)c1	Rango-impB inh inconclusive, Rango dissoc inh 12µM[inhibitor] (no result: Mm-Cpn inhibitor)
CCN(CC)C(=O)c1[nH]cnc1C(=O)N[C@@H](CCCCNC(=O)OC(C)(C)C)C(=O)OC(C)(C)C	CCT modulator -31 (no result: Mm-Cpn inhibitor)
COc1ccc(NC(=O)C2CCCN(S(=O)(=O)c3c(C)[nH]c(=O)[nH]c3=O)C2)cc1OC (stereo not drawn)	none
O=C(Nc1ccc(Cl)cc1N1CCOCC1)C1CCCO1 (stereo not drawn)	none
CC1CCN(C(=O)COC(=O)CCCN2C(=O)c3cccc4cccc(c34)C2=O)CC1	CCT modulator -94
Cc1cccc2c1OCC/C2=N\NC(=O)COc1ccccc1	CCT modulator -32
Brc1ccc(-c2csc(N3CCCCC3)n2)cc1	none (no result: Rango-impB inh, Rango dissoc inh, CCT modulator, Integrin act MD)
COC(=O)C1=C(C)N(Cc2ccccc2)C(=NCc2ccc(OC)cc2)N[C@H]1c1ccc(Br)cc1	none (no result: Rango-impB inh, Rango dissoc inh, CCT modulator, Integrin act MD)
COc1ccc(-c2nnc(SCC(=O)Nc3ccccc3OC)o2)cc1	none
Cc1ccc(-n2nc3cc(C)c(N)cc3n2)cc1	Rango-impB inh inconclusive, Rango dissoc inh 18µM
Cc1ccc(NC(=O)/C=C/c2ccc([N+](=O)[O-])s2)cc1	Rango dissoc inh 0.73µM[inhibitor]
O=C(CCCCCn1c(=S)[nH]c2ccc(N3CCOCC3)cc2c1=O)NCc1ccc(Cl)cc1	Rango-impB inh inconclusive, Rango dissoc inh inconclusive
Nc1[nH]c(C(=O)c2ccccc2)c(-c2ccc(Cl)c(F)c2)c1C(=O)NCCc1c[nH]c2ccccc12	none (no result: Rango-impB inh, Rango dissoc inh, Mm-Cpn inhibitor, Integrin act MD)

From PubChem
